Compound activity as filed in PubChem BioAssay.
TWEAK Fn14 block – inhibitors of TWEAK-Fn14 signaling, primary screen, luciferase reporter cells, uHTS; TWEAK-stimulated Fn14 reporter cells, luciferase luminescence, 8 h; inhibition, % at 10 µM; 360,000 compounds, 2% hits; AID 1159606, 2016; in the data active means inhibition above about 50%
CF NFkB inh – inhibitors of PAF-induced NF-kB signaling, primary screen, cell-based, GFP fluorescence, uHTS | AID 588850, 2011 | 360,000 compounds, 0.86% hits | KKLEB NF-kB-GFP reporter, GFP fluorescence overnight | inhibition, % at 5 µM;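 active means at least 50% inhibition at 5 µM, scaled per plate between neutral and stimulator controls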;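 further: PAF is a Pseudomonas aeruginosa culture filtrate used as stimulus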
KKLEB tox – cytotoxicity in KKLEB CF airway cells, primary screen, cytotoxicity control for CF NF-kB inhibitor project, cell-based, uHTS, fluorescence assay plates | KKLEB CF airway cells viability, ATPlite luminescence, overnight; hits give low values; cells stimulated with P. aeruginosa culture filtrate | AID 602141, 2011 | activity change (cytotoxicity), % at 5 µM | 360,000 compounds, 0.36% hits;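 active means corrected activity change at or below -50% at 5 µM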
HIF-2a inh – HIF-2a reporter inhibitors, primary screen, luminescence, 786-0 RCC cells; inhibition, % at 18.8 µM; 360,000 compounds, 0.72% hits; AID 624352, 2012; 786-0 RCC cells HIF-2a reporter, luciferase luminescence, overnight;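 active means inhibition of the luminescence signal of 40% or more relative to plate controls, in a single-dose primary screen at 18.75 µM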
Peg3 promoter – Peg3 promoter-driven luciferase inhibitors, primary screen, cell-based, HeLa, luciferase luminescence. AID 588405, 2011. 360,000 compounds, 1.7% hits. inhibition, % at 20 µM. HeLa PEG-Prom luciferase reporter, overnight;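 active means inhibition of at least 50% at 20 µM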
TROY NFkB inh – inhibitors of TROY-driven NF-kB signaling, primary screen, Q293 LMP1-TROYcd cells, NF-kB luciferase, uHTS; inhibition, % at 10 µM; AID 1347056, 2019; Q293 LMP1-TROYcd NF-kB luciferase reporter, 4 h; 360,000 compounds, 0.98% hits;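 active means compounds whose plate-normalised and pattern-corrected inhibition of the luciferase reporter signal at the single screening dose is 50% or more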
Each line names hits and unclear results; the compound was inactive in the other large screens; ! = not confirmed by another sample. This is a sample that favours compounds with a hit; in the whole collection about 4% have one here.

O=C(NCC(=O)N1CCN(c2ncccn2)CC1)c1ccccc1OC(F)F	none
Nc1ncnc(Sc2ncccn2)c1[N+](=O)[O-]	TWEAK Fn14 block 71, CF NFkB inh 55, Peg3 promoter 101
O=C(CSc1nc2[nH]ncc2c(=O)n1-c1ccccc1)NCCc1ccccc1	none
Cc1ccc(C)c(Oc2cc(NC(=O)CCCn3nc(C)c([N+](=O)[O-])c3C)cc([N+](=O)[O-])c2)c1	TWEAK Fn14 block 73
O=C(/C=C/c1cn(-c2ccccc2)nc1-c1cccnc1)c1ccco1	TWEAK Fn14 block 80.0
O=C(NC1(Cc2ccccc2)CCN(CCc2cccs2)C1=O)c1ccccc1 (configuration not stated)	none
C=CCNC(=O)C(=O)Nc1ccc2c(c1)N(S(=O)(=O)c1cccs1)CCC2	none
COC(=O)C[C@H]1c2ccccc2S(=O)(=O)N1c1cccc(OC)c1	none
Cc1cc(C)c(Cc2c(C)nc3c(C(=O)NCc4ccco4)cnn3c2C)c(C)c1	TWEAK Fn14 block 72.5, TROY NFkB inh 87.9
Cc1ccc(NC(=O)COC(=O)C2(CC(=O)NC(C)C)CCCC2)cc1C	none
COc1ccc(-c2cc(C(F)(F)F)c3c(N)c(C(=O)NCCSC)sc3n2)cc1	none
COc1cccc(C(=O)Nc2cccc(-c3nc4ncccc4o3)c2C)c1	none
CC(C)c1ccc(-c2csc3ncnc(N4CCN(C)CC4)c23)cc1	TWEAK Fn14 block 51.0
Cn1c(SCc2ccccc2)nccc1=O	none
CCc1nc2ccc(C(=O)N3CCN(C(=O)c4ccco4)CC3)cn2c1N(C)C(=O)c1cccc(OC)c1	none
COc1cc2c3nnc(-c4ccc(F)cc4)c-3cn(Cc3ccc(C)cc3)c2cc1OC	Peg3 promoter 65.6
Cc1c(N=Nc2c(-c3ccc([N+](=O)[O-])cc3)[nH]n(C(N)=S)c2=O)cccc1[N+](=O)[O-]	TWEAK Fn14 block 70
O=C(O)CCC(=O)Nc1ccc(N=Nc2ccccc2)cc1	none
COc1ccc2[nH]c(=O)c(CN(CC3CCCO3)C(=O)Nc3ccc(F)cc3)cc2c1 (configuration not stated)	Peg3 promoter 76.7
O=C(CNC(=O)c1cccs1)c1ccc(F)cc1	TWEAK Fn14 block 52
Cc1ccc(-n2ncc3c(NCCCN4CCOCC4)ncnc32)c(C)c1	none
Cc1ccc(NC(=O)c2c([N+](=O)[O-])cnn2C)cc1C	none
CN(C)c1ccnc2c[cH-]cc12.[Fe].c1ccc(-[c-]2[c-](-c3ccccc3)[c-](-c3ccccc3)[c-](-c3ccccc3)[c-]2-c2ccccc2)cc1 (configuration not stated)	Peg3 promoter 96
O=C(N/N=C/c1cc(Br)cc(Cl)c1O)c1ccc2c(c1)OCO2	Peg3 promoter 54.8
CN(c1cccc(NC(=O)Nc2cccc(Cl)c2)c1)S(C)(=O)=O	TWEAK Fn14 block 82
COc1ccc(C(=O)Nc2ccc3[nH]c(-c4cccc(OC)c4)cc(=O)c3c2)cc1	CF NFkB inh 50
Cc1cc(NC(=O)CSc2nc3sc(C)c(C)c3c(=O)n2C2CCCC2)no1	KKLEB tox -59.2
O=C(O)c1ccc(N=Nc2c(O)[nH]c3ccc(Br)cc23)cc1	none
O=C(Nc1ccc(Cl)c([N+](=O)[O-])c1)C(Sc1ccccc1)c1ccccc1 (configuration not stated)	TWEAK Fn14 block 94, Peg3 promoter 53, TROY NFkB inh 55
CCOC(=O)c1c(C)n(-c2ccc(C)cc2)c2ccc(OCC(O)CN3CCN(C)CC3)cc12 (configuration not stated)	Peg3 promoter 78.5
O=C(NCc1ccccc1)c1nc(-c2c(F)cccc2F)oc1-c1ccccc1	none (no result: TWEAK Fn14 block, CF NFkB inh, KKLEB tox, Peg3 promoter, TROY NFkB inh)
CCOC(=O)/C(C#N)=N/Nc1ccc(S(=O)(=O)N2CCc3ccccc32)cc1	TROY NFkB inh 52
COc1cc(CNc2ccc3[nH]c(=O)[nH]c3c2)ccc1OCc1ccccc1Cl	TWEAK Fn14 block 53.4
O=C1C=CC2(O[C@H](c3ccccc3)[C@@H](c3ccccc3)O2)[C@H](Sc2ccccc2O)C1	TWEAK Fn14 block 105, CF NFkB inh 89, KKLEB tox -86, HIF-2a inh 89, Peg3 promoter 108, TROY NFkB inh 80
COC(=O)c1sccc1NC(=O)c1cc(-c2ccc(C)cc2)nc2ccccc12	TWEAK Fn14 block 98
Cc1ccc(NC(=O)c2nnn(-c3ccc4c(c3)OCCO4)c2N)cc1	none
COc1ccccc1-c1noc2c1C(=O)N(Cc1cn(C3CCCC3)nn1)CC2	none (no result: CF NFkB inh, KKLEB tox, Peg3 promoter)
O=C(Nc1ccc2c(c1)OCCO2)c1ccc(Cl)cc1	none
CCOC(=O)c1sc2nc(C)nc(NCc3ccccc3OC)c2c1C	TWEAK Fn14 block 54
NS(=O)(=O)c1c(Sc2ccccc2C(=O)O)ccc2ccccc12	TWEAK Fn14 block 54
O=C(C[C@H]1CC[C@@H]2[C@H](COC[C@@H](O)CN2Cc2ccc(Cl)cc2)O1)NCCc1ccccc1	none (no result: TWEAK Fn14 block, CF NFkB inh, KKLEB tox, Peg3 promoter, TROY NFkB inh)
COc1ccc(/C=N/NC(=O)c2ccccc2Cl)cc1CSc1nc2ccccc2s1	none
CCOC(=O)c1ccc(NC(=O)CSc2nc(=O)n3cccc(C)c3n2)cc1	none
Cc1cc(C)n(-c2nc(Nc3ccccc3C(F)(F)F)nc(-n3nc(C)cc3C)n2)n1	TWEAK Fn14 block 81.4, Peg3 promoter 86.2, TROY NFkB inh 79.5
COc1ccccc1Cc1c(-c2ccc(C)cc2)nc2cc(C)c(Br)c(C)n12	none (no result: CF NFkB inh, KKLEB tox, Peg3 promoter)
CCC(=O)C1CCCN(C(=O)c2ccc(OC3CCN(C(=O)CCOC)CC3)cc2)C1 (configuration not stated)	TWEAK Fn14 block 88
CC1(c2ccccc2)O[C@@H]2C[C@H]3[C@@H]4CCC5=CC(=O)C=C[C@]5(C)[C@@]4(F)[C@@H](O)C[C@]3(C)[C@]2(C(=O)CO)O1 (some centres not stated)	CF NFkB inh 72
COc1cc(/C=C/CN2CCC(C(=O)NC(c3ccc(F)cc3)c3ccc4ccccc4n3)CC2)ccc1OC(C)=O (configuration not stated)	Peg3 promoter 91.0
CCCC(C(=O)NC(C)(C)C)N(C(=O)c1snc(C(N)=O)c1N)c1ccc2c(c1)OCCO2 (configuration not stated)	TWEAK Fn14 block 86.5, TROY NFkB inh 81.8
COC(=O)c1cc2c(n1S(=O)(=O)c1ccc(C)cc1)C(=O)C(=O)c1[nH]cc(C(=O)OCc3ccccc3)c1-2	TWEAK Fn14 block 103.4, CF NFkB inh 84.8, KKLEB tox -69.1, Peg3 promoter 88.8, TROY NFkB inh 64.8
